Among all 5,500 compounds or so, about 2,000 (36%) were called active. Not shown: some 18% with an inconclusive outcome. Cut-off read from the data, not from the text of the source: active = normalized growth mostly below about 0.91 (no sharp cut-off); inconclusive = no clear call, values can overlap the other calls; inactive = mostly above about 0.92. This is one part of the list.
Test: chemical genetic growth profiling, strain panel (AID 1159580);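 note: tested at 20 µM; growth read once vehicle control cultures reached saturation at 30 °C; 1 = growth at the plate median or of vehicle wells; lower values mean less growth of the strain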
Conditions: growth OD

Measured: normalized growth

CC(Cc1ccc(O)c(O)c1)(NN)C(=O)O (centres undefined)
inactive: S. cerevisiae deletion strains, locus YJR075W, strain HOC1, active compounds read low 1.02 | S. cerevisiae deletion strains, locus YKL009W, strain mrt4, active compounds read low 0.991 | S. cerevisiae deletion strains, locus YKL068W, active compounds read low 0.997 | S. cerevisiae deletion strains, locus YKL085W, strain MDH1 (second series), active compounds read low 0.992 | S. cerevisiae deletion strains, locus YKL085W, strain MDH1, active compounds read low 0.992 | S. cerevisiae deletion strains, locus YKL160W, strain elf1, active compounds read low 1.01 | S. cerevisiae deletion strains, locus YKL190W, strain CNB1, active compounds read low 0.991 | S. cerevisiae deletion strains, locus YKR001C, strain vps1, active compounds read low 1 | S. cerevisiae deletion strains, locus YKR026C, strain gcn3, active compounds read low 0.988 | S. cerevisiae deletion strains, locus YKR091W, strain srl3, active compounds read low 1.01 | S. cerevisiae deletion strains, locus YLL001W, strain dnm1, active compounds read low 1.01 | S. cerevisiae deletion strains, locus YLL026W, active compounds read low 1.01 | S. cerevisiae deletion strains, locus YLL041C, strain sdh2, active compounds read low 1.01 | S. cerevisiae deletion strains, locus YLR027C, strain aat2, active compounds read low 1.01 | S. cerevisiae deletion strains, locus YLR039C, strain RIC1, active compounds read low 1.04 | S. cerevisiae deletion strains, locus YLR058C, strain SHM2, active compounds read low 1.01 | S. cerevisiae deletion strains, locus YLR102C, strain apc9, active compounds read low 1.02 | S. cerevisiae deletion strains, locus YLR113W, strain HOG1, active compounds read low 0.918 | S. cerevisiae deletion strains, locus YLR221C, strain rsa3, active compounds read low 1.01 | S. cerevisiae deletion strains, locus YLR258W, strain gsy2, active compounds read low 0.999 | S. cerevisiae deletion strains, locus YLR262C, strain YPT6 (second series), active compounds read low 0.978 | S. cerevisiae deletion strains, locus YLR262C, strain YPT6, active compounds read low 1.03 | S. cerevisiae deletion strains, locus YLR268W, strain sec22, active compounds read low 0.996 | S. cerevisiae deletion strains, locus YLR320W, strain mms22, active compounds read low 1.02 | S. cerevisiae deletion strains, locus YLR330W, strain CHS5, active compounds read low 1 | S. cerevisiae deletion strains, locus YLR342W, strain FKS1 (second series), active compounds read low 0.966 | S. cerevisiae deletion strains, locus YLR342W, strain FKS1, active compounds read low 0.992 | S. cerevisiae deletion strains, locus YLR357W, strain rsc2, active compounds read low 0.973 | S. cerevisiae deletion strains, locus YLR370C, strain arc18, active compounds read low 1.01 | S. cerevisiae deletion strains, locus YLR371W, strain rom2, active compounds read low 1.01 | S. cerevisiae deletion strains, locus YLR384C, strain iki3, active compounds read low 0.976 | S. cerevisiae deletion strains, locus YLR418C, strain cdc73, active compounds read low 1.07 | S. cerevisiae deletion strains, locus YML016C, strain PPZ1, active compounds read low 0.999 | S. cerevisiae deletion strains, locus YML032C, strain rad52, active compounds read low 1.01 | S. cerevisiae deletion strains, locus YML120C, strain ndi1, active compounds read low 0.99 | S. cerevisiae deletion strains, locus YML124C, strain tub3, active compounds read low 1.01 | S. cerevisiae deletion strains, locus YMR058W, strain fet3, active compounds read low 0.987 | S. cerevisiae deletion strains, locus YMR078C, strain ctf18, active compounds read low 1.02 | S. cerevisiae deletion strains, locus YMR125W, strain sto1, active compounds read low 1 | S. cerevisiae deletion strains, locus YMR129W, active compounds read low 0.997 | S. cerevisiae deletion strains, locus YMR205C, strain PFK2, active compounds read low 1.04 | S. cerevisiae deletion strains, locus YMR223W, strain ubp8, active compounds read low 0.996 | S. cerevisiae deletion strains, locus YMR231W, strain pep5, active compounds read low 1.01 | S. cerevisiae deletion strains, locus YMR263W, strain SAP30, active compounds read low 0.988 | S. cerevisiae deletion strains, locus YMR307W, strain GAS1, active compounds read low 1.05 | S. cerevisiae deletion strains, locus YNL067W, strain RPL9B, active compounds read low 0.966 | S. cerevisiae deletion strains, locus YNL071W, strain lat1, active compounds read low 0.993 | S. cerevisiae deletion strains, locus YNL183C, strain NPR1, active compounds read low 0.912 | S. cerevisiae deletion strains, locus YNL209W, strain ssb2, active compounds read low 0.993 | S. cerevisiae deletion strains, locus YNL233W, strain BNI4, active compounds read low 0.982 | S. cerevisiae deletion strains, locus YNL248C, strain rpa49, active compounds read low 1.01 | S. cerevisiae deletion strains, locus YNL250W, strain rad50, active compounds read low 1 | S. cerevisiae deletion strains, locus YNL271C, strain bni1, active compounds read low 1.01 | S. cerevisiae deletion strains, locus YNL298W, strain CLA4, active compounds read low 1.02 | S. cerevisiae deletion strains, locus YNL307C, strain MCK1, active compounds read low 1.02 | S. cerevisiae deletion strains, locus YNL322C, strain KRE1 (second series), active compounds read low 1 | S. cerevisiae deletion strains, locus YNL322C, strain KRE1, active compounds read low 0.999 | S. cerevisiae deletion strains, locus YNR049C, strain mso1, active compounds read low 1.01 | S. cerevisiae deletion strains, locus YNR052C, strain pop2, active compounds read low 1.01 | S. cerevisiae deletion strains, locus YOL006C, strain TOP1, active compounds read low 0.989 | S. cerevisiae deletion strains, locus YOL012C, strain htz1 0.764 | S. cerevisiae deletion strains, locus YOL147C, strain pex11, active compounds read low 1.01 | S. cerevisiae deletion strains, locus YOR001W, strain rrp6, active compounds read low 0.987 | S. cerevisiae deletion strains, locus YOR061W, strain CKA2, active compounds read low 1 | S. cerevisiae deletion strains, locus YOR069W, strain VPS5, active compounds read low 1.03 | S. cerevisiae deletion strains, locus YOR070C, strain gyp1, active compounds read low 1 | S. cerevisiae deletion strains, locus YOR080W, strain dia2, active compounds read low 1 | S. cerevisiae deletion strains, locus YOR083W, strain WHI5, active compounds read low 0.996 | S. cerevisiae deletion strains, locus YOR106W, strain vam3, active compounds read low 0.984 | S. cerevisiae deletion strains, locus YOR136W, strain idh2, active compounds read low 1.01 | S. cerevisiae deletion strains, locus YOR144C, strain elg1, active compounds read low 1 | S. cerevisiae deletion strains, locus YOR184W, strain ser1, active compounds read low 1.03 | S. cerevisiae deletion strains, locus YOR231W, strain MKK1, active compounds read low 0.955 | S. cerevisiae deletion strains, locus YOR265W, strain rbl2, active compounds read low 0.993 | S. cerevisiae deletion strains, locus YOR270C, strain vph1, active compounds read low 1.11 | S. cerevisiae deletion strains, locus YOR290C, strain snf2, active compounds read low 1 | S. cerevisiae deletion strains, locus YOR316C, strain cot1, active compounds read low 1.01 | S. cerevisiae deletion strains, locus YPL051W, strain arl3, active compounds read low 0.991 | S. cerevisiae deletion strains, locus YPL055C, strain LGE1, active compounds read low 0.926 | S. cerevisiae deletion strains, locus YPL078C, strain atp4, active compounds read low 0.991 | S. cerevisiae deletion strains, locus YPL106C, strain sse1, active compounds read low 0.918 | S. cerevisiae deletion strains, locus YPL240C, strain hsp82, active compounds read low 1 | S. cerevisiae deletion strains, locus YPL256C, strain CLN2, active compounds read low 0.968 | S. cerevisiae deletion strains, locus YPR119W, strain clb2, active compounds read low 1.01 | S. cerevisiae deletion strains, locus YPR141C, strain kar3, active compounds read low 0.999 | S. cerevisiae deletion strains, locus YPR163C, strain tif3, active compounds read low 1.01 | S. cerevisiae deletion strains, locus YPR167C, strain met16, active compounds read low 1.02 | S. cerevisiae deletion strains, strain wtn01, active compounds read low 1.01 | S. cerevisiae strains, strain wild type, active compounds read low 0.988
